# Compound activity deposited in PubChem by several laboratories.
# EWS-Fli block: blocks EWS/Fli oncoprotein-driven transcription; AID 651661; 350,000 compounds, 0.67% hits; inhibition, % at 12.6 µM; A673 NR0B1-luciferase reporter, viability-normalised;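 active = mean inhibition of at least 50% after viability correction, with every replicate also passing that limit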;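 note: firefly luciferase signal divided by Alamar Blue viability fluorescence both relative to DMSO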
# PAX8 reporter: lowers PAX8-driven luciferase in RMG-I cells; inhibition, % at 12.6 µM; RMG-I TPO-luciferase reporter, SteadyGlo, 24 h; 360,000 compounds, 1.2% hits;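 active = mean replicate inhibition at least 60% with every replicate also reaching 60%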;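 note: luciferase light reporting Pax8 driven TPO promoter activity; plate controls were median of neutral control wells for no effect and mitoxantrone controls for full effect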
# HIF-2a block: HIF-2a inhibition | inhibition, % at 18.8 µM | 786-0 RCC cells HIF-2a reporter, luciferase luminescence, overnight | 360,000 compounds, 0.72% hits;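 active = inhibition of the luminescence signal of 40% or more relative to plate controls, in a single-dose primary screen at 18.75 µM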
# CF NFkB inh: cystic fibrosis NF-kB activation inhibition | KKLEB NF-kB-GFP reporter, PAF-induced, GFP fluorescence overnight | inhibition, % at 5 µM | 360,000 compounds, 0.86% hits;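 active = at least 50% inhibition at 5 µM, scaled per plate between neutral and stimulator controls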;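 note: PAF is a Pseudomonas aeruginosa culture filtrate used as stimulus; plate controls were PAF-stimulated DMSO wells for no effect and unstimulated DMSO wells for full effect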
# KKLEB tox: reduces viability of KKLEB cystic fibrosis airway cells; 360,000 compounds, 0.36% hits; KKLEB CF airway cells viability, ATPlite luminescence, overnight; hits give low values; cells stimulated with P. aeruginosa culture filtrate; activity change (cytotoxicity), % at 5 µM;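 active = corrected activity change at or below -50% at 5 µM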
# Mdm2 MdmX conf: Mdm2/MdmX (human) interaction inhibition, confirmed; shares compounds with HIF-2a block; SaOS-2 split-luciferase Mdm2/MdmX complementation, luminescence; inhibition, % at 8 µM; 740 compounds, 99% hits; AID 504601;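 active = mean inhibition of the luminescence signal across two replicates at or above 26 percent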
# HIF-2a inh conf: confirmation of HIF-2a inhibitors; shares compounds with HIF-2a block; 1,800 compounds, 56% hits; 786-0 RCC cells, HIF-2a luciferase reporter luminescence, overnight; inhibition, % at 18.8 µM;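 active = mean inhibition across four replicates of at least 40 percent at the single tested concentration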
# HIF-1a counter: HIF-1a inhibition counter-screen for HIF-2a hits. shares compounds with HIF-2a block. MiaPaCa-2 HIF-1a luciferase reporter, desferoxamine, overnight. inhibition, % at 18.8 µM. 1,800 compounds, 72% hits. AID 651589;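 active = mean inhibition of the reporter signal across four replicates at the single tested dose of 50% or more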
# Active calls of the source: *; ? = inconclusive; nt = no result shown. This is a sample that favours compounds with a hit; in the whole collection about 2.1% have one here.
SMILES,EWS-Fli block,PAX8 reporter,HIF-2a block,CF NFkB inh,KKLEB tox,HIF-2a inh conf,HIF-1a counter,others
O=C(NC1CCCC1)N[C@H]1C=C[C@@H](CC(=O)N2CCOCC2)O[C@@H]1CO,1,-1,nt,nt,nt,nt,nt,
O=C(O)c1ccc(Cl)c(S(=O)(=O)N2CCCC2)c1,12,-7,41*,-8,6,1,1,
COCCNC(=O)C(=O)c1c(-c2ccccc2)[nH]c2ccccc12,0,-3,-8,-8,5,nt,nt,
CN(C(=O)/C=C/c1ccc([N+](=O)[O-])s1)c1ccccc1,3,?,62*,14,16,61*,90*,
Cc1ccccc1/C=C/C(=O)c1ccc([N+](=O)[O-])o1,71*,24,nt,nt,nt,nt,nt,Mdm2 MdmX conf=100*
C=C(C(=O)c1ccccc1)C(c1ccccc1)C(C)C(=O)c1ccccc1 (stereo not given),nt,53,81*,0,-13,45*,96*,
COc1cccc(N2[C@@H](CC(C)=O)c3ccc(/C=C/C(C)=O)cc3S2(=O)=O)c1,39,-1,45*,-26,2,12,32,
O=C(N[C@H]1C[C@@H]2O[C@@H](CO)CC[C@@H]2O[C@@H]1CCc1ccc(C#CC2CC2)cc1)c1cccc(F)c1,-2,22,nt,nt,nt,nt,nt,
CC(C)(C)n1nc(-c2ccc(Cl)cc2)c2c(N)ncnc21,nt,nt,63*,46,4,43*,80*,
O=C(Nc1ccc(Cl)cc1)N[C@H]1CC[C@H](CCNC(=O)c2cc(Cl)cc(Cl)c2)O[C@@H]1CO,4,32,nt,nt,nt,nt,nt,
COC(=O)c1ccc2nc(Nc3nc4ccc(F)cc4s3)sc2c1,77*,80*,89*,-10,1,98*,88*,
CCCN1C[C@H](C)[C@H](OC)CN(C)C(=O)c2ccc(NC(=O)Nc3ccccc3F)cc2OC[C@H]1C,-10,-9,nt,nt,nt,nt,nt,
CCCCCCOc1ccc(C(=O)NCCCn2ccnc2)cc1,24,26,-29,6,6,nt,nt,
COc1cc(/C=N/O)ccc1OCc1ccc(Cl)cc1,-47,-214,nt,nt,nt,nt,nt,
CO[C@@H]1CN(C)C(=O)c2cc(NC(=O)C3CCCCC3)ccc2OC[C@H](C)N(C)C[C@@H]1C,-9,2,nt,nt,nt,nt,nt,
O=C(/C=C/c1c(F)cccc1Cl)c1ccc(O)cc1,7,26,-98,20,1,nt,nt,Mdm2 MdmX conf=50*
Cc1noc(C)c1S(=O)(=O)N(C)C[C@H]1OCCCC[C@@H](C)Oc2ccc(NC(=O)CCCN(C)C)cc2C(=O)N([C@@H](C)CO)C[C@H]1C,9,4,nt,nt,nt,nt,nt,
Nc1cc2[nH]c(=O)c3ccccc3c2cc1Br,-21,-6,-27,-71,7,nt,nt,
CCc1cc(SC#N)cc(CC)c1NC(=O)CCl,nt,22,49*,39,-30,35,-23,
C#CCn1c(S(=O)(=O)Cc2ccc(F)cc2)nc(-c2ccccc2)c1-c1ccccc1,nt,nt,-6,9,3,nt,nt,Mdm2 MdmX conf=101*
Cc1nc2cc(-c3ccccc3)nn2c(C)c1CCC(=O)NCc1ccco1,43,-13,69*,2,0,79*,37,
CCCCCCCC(=O)NNC(=O)Cc1ccccc1,5,nt,-5,-19,8,nt,nt,
CCCC(=O)N1CCCC(c2cc(C(=O)Nc3ccccc3)no2)C1 (stereo not given),14,48,43*,4,-1,66*,71*,
COc1ccc(C(=O)/C=C/C(=O)N(CC(=O)NC2CCCCC2)CC2CCCO2)c(O)c1 (stereo not given),56*,82*,94*,48,-17,99*,107*,
CCn1c(N)nc2c1c(=O)n(C)c(=O)n2C,-3,13,8,15,8,nt,nt,
CCSc1nc2ccccc2n1C(=O)/C=C/c1ccc(OC)c(OC)c1,nt,64*,78*,84*,-2,6,101*,Mdm2 MdmX conf=102*
O=C(NCC1CCCO1)c1c(O)c2cccc3c2n(c1=O)CC3 (stereo not given),nt,nt,-50,-3,-4,nt,nt,Mdm2 MdmX conf=71*
